The first assay concerns RARg homodimer (NR concentration 270 nM). In words: PBM binding z-score (relative to random genomic background probes); higher = stronger binding; sequences stand for … in GC…GCGATTGACAGCGTAGAATGAAGG
The gist of the method: (§1)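 Ligand-free nuclear receptor dimers were bound for 1 h to custom Agilent 4×180K protein-binding microarrays. Detection used antibodies against each partner (one per run). Binding z-scores rest on regression-normalized fluorescence, with random background probes as the reference.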
Take CCGAGTAGGTTACGAGCGGGCATTCAGTGCGAAT: the PBM binding z-score was found to be 0.688.
Take CCGAGTAGGTTACGAGGGGGCATTAAGTGCGAAT: the PBM binding z-score amounted to 2.45.
Still for that read-out and setting: the value for ATATGTAGGCTAGGGTCATTCAGAAAGTAGGGAA was 2.17; that for CTCGAAAGGTCGGTTGAGGTCAGTATACGGATAA was 4.93.
The same measure, in the same setting: the value for CGAACTAGGTCACCAGGACAGTCAAGAGGTTGGA was 5.18.
Still for that read-out and setting: the value for TCATATAGGTGAAAGGTGAAAGTCGGTGTGGTAA was 1.46.
ATATGTAGCTTAAGGGTCATTCAGGTTGGTTCGC registered a PBM binding z-score of 2.82.
Same read-out and setting: under GCTGCTAGGTCAGGTTGGTCAGCTAACGGGTACG stands 3.45; under ATACGTAGGTTACATCCGGGTCATTCAGGCTATG, 2.17; under CTATGTAGGTTAAGGAGGTCATTCAGTTTGAAAG, 3.37.
Take CTATGAAGGTTAAGGGGGTCATTCAGTTTGAAAG: the PBM binding z-score amounted to 4.32.
Same read-out and setting: under CGAACTAGGTCACCCGGACAGTGAAGAGGTTGGA stands 5.44.
Same read-out and setting: under TAGCCTAGGTCATAGGCCAGTATACCACGCGAAC stands 4.21; under TCGAGTAGGTTACGGGGGCGTTCAGGGATGAAGA, 1.99; under CGAACTAGGTCAAATGACAGTGAAAGGCGACGTA, 4.97.
For the sequence ATATGGAGGTTAAGGGTCATTCAGGTTGGTTCGC, the PBM binding z-score turned out to be 4.13.
CCTACTGGGCCAAGCTCATTGATCAGTCAAAGCA had a PBM binding z-score of -0.109.
Still for that read-out and setting: the value for AGTCAAAGTTCATCAAGGTAACGTAAGATATGCT was 5.96; that for ACAGACAGGTGAGTGAAGGTCACTCAGCTGGACG was 3.72; that for TCGAGTAGGTTACGGGGGCCTTCAGGGATGAAGA was 1.33.
Same read-out and setting: the value for CAAACTAGGTCACCGGAAAGTCAAAGTCCGCATG was 5.86.
The sequence CGAACTAGGTCAACAGGACAGTGAAGAGGTTGGA came in with a PBM binding z-score of 5.29.
CGAACTAGATCACCAGGACAGTGAAGAGGTTGGA: the PBM binding z-score is 0.172.
On the same count and under the same terms, the value for CCGAGTAGGTTACGAGGGGACATTCAGTGCGAAT was 1.25; that for CTGAGTAGGTTACGAGGGGGCATTCAGTGCGAAT was 2.47.
The same measure, in the same setting: the value for ATATGTAGGTTAGGGTGATTCAGAAAGTAGGGAA was 0.813.
CCTAGTGGGCCAAAGGTCATTGATTCCAATGCTC displayed a PBM binding z-score of 4.92.
Same read-out and setting: the value for CTATGTAGGTTAAGGGGGTCATCCAGTTTGAAAG was 4.17.
Take CTCCAAAGGTCGGTTGAGGTGAGTATACGGATAA: the PBM binding z-score came out at 2.9.
For TCGAGTAGGTTACGGGGGCATTCATGGATGAAGA, the PBM binding z-score was found to be 2.71.
On the same count and under the same terms, under CACACTAGGTCAAAGGTCAAAGTCGAGCCAACCA stands 7.38; under CCGAGTAGGTTACGAGGGGGCATTCTGTGCGAAT, 2.43.
Sequence CCTAGTGGGTCAGGAGGTCACACACCGGATATGA returned a PBM binding z-score of 5.86.
Same read-out and setting: the value for CCTAGCAGGCCACGGTCACTCAAGCATTTCGCTT was 1.19.
Still for that read-out and setting: the value for ATCTCTAGGTCAAAGTTCAGTGAATCCCGAGGAT was 5.62; that for ACTCGGAGGACAAAGGTGAGAGCTACGCCAGTGA was 1.82.
Turning to ATATGAAGGTTATCGGGTCATTCAGTTTGCGCAT, the PBM binding z-score was found to be 2.89.
Same read-out and setting: the value for GGAACGGGGGCATTCGAGTTGATAGCATGGCGAT was 2.39; that for CCTAGTTGGTCAGGAGGTCACATACCGGATATGA was 3.85.

A further assay has as its system RXRa DBDmut IVT, anti-RXR (DBD mutation: RXRa K156A/R161A, NR concentration 90 nM). The description is as above. The gist of the method: as §1
As for CCGAGTAGGTTACGAGCGGGCATTCAGTGCGAAT, the PBM binding z-score amounted to 0.309.
The same measure, in the same setting: the value for CCGAGTAGGTTACGAGGGGGCATTAAGTGCGAAT was 1.56; that for ATATGTAGGCTAGGGTCATTCAGAAAGTAGGGAA was 2.
The same measure, in the same setting: the value for CTCGAAAGGTCGGTTGAGGTCAGTATACGGATAA was 1.63.
The sequence CGAACTAGGTCACCAGGACAGTCAAGAGGTTGGA returned a PBM binding z-score of 1.24.
TCATATAGGTGAAAGGTGAAAGTCGGTGTGGTAA had a PBM binding z-score of 2.
In turn, ATATGTAGCTTAAGGGTCATTCAGGTTGGTTCGC yielded a PBM binding z-score of 1.95.
Consider GCTGCTAGGTCAGGTTGGTCAGCTAACGGGTACG, for which the PBM binding z-score was found to be 0.582.
Take ATACGTAGGTTACATCCGGGTCATTCAGGCTATG: the PBM binding z-score is 0.372.
On the same count and under the same terms, the value for CTATGTAGGTTAAGGAGGTCATTCAGTTTGAAAG was 1.97; that for CTATGAAGGTTAAGGGGGTCATTCAGTTTGAAAG was 2.92; that for CGAACTAGGTCACCCGGACAGTGAAGAGGTTGGA was 1.27.
Still for that read-out and setting: under TAGCCTAGGTCATAGGCCAGTATACCACGCGAAC stands 0.7.
The sequence TCGAGTAGGTTACGGGGGCGTTCAGGGATGAAGA came in with a PBM binding z-score of 1.4.
CGAACTAGGTCAAATGACAGTGAAAGGCGACGTA registered a PBM binding z-score of 2.03.
Still for that read-out and setting: under ATATGGAGGTTAAGGGTCATTCAGGTTGGTTCGC stands 2.5; under CCTACTGGGCCAAGCTCATTGATCAGTCAAAGCA, -0.384; under AGTCAAAGTTCATCAAGGTAACGTAAGATATGCT, 4.57.
ACAGACAGGTGAGTGAAGGTCACTCAGCTGGACG showed a PBM binding z-score of -0.197.
Still for that read-out and setting: under TCGAGTAGGTTACGGGGGCCTTCAGGGATGAAGA stands 0.49; under CAAACTAGGTCACCGGAAAGTCAAAGTCCGCATG, 2.01.
As for CGAACTAGGTCAACAGGACAGTGAAGAGGTTGGA, the PBM binding z-score was 1.54.
Still for that read-out and setting: the value for CGAACTAGATCACCAGGACAGTGAAGAGGTTGGA was 0.251; that for CCGAGTAGGTTACGAGGGGACATTCAGTGCGAAT was 0.594.
CTGAGTAGGTTACGAGGGGGCATTCAGTGCGAAT came in with a PBM binding z-score of 1.46.
Same read-out and setting: under ATATGTAGGTTAGGGTGATTCAGAAAGTAGGGAA stands 0.979; under CCTAGTGGGCCAAAGGTCATTGATTCCAATGCTC, 1.92; under CTATGTAGGTTAAGGGGGTCATCCAGTTTGAAAG, 2.11.
Same read-out and setting: the value for CTCCAAAGGTCGGTTGAGGTGAGTATACGGATAA was 0.951; that for TCGAGTAGGTTACGGGGGCATTCATGGATGAAGA was 1.74.
CACACTAGGTCAAAGGTCAAAGTCGAGCCAACCA: the PBM binding z-score is 3.45.
Turning to CCGAGTAGGTTACGAGGGGGCATTCTGTGCGAAT, the PBM binding z-score amounted to 1.11.
On the same count and under the same terms, under CCTAGTGGGTCAGGAGGTCACACACCGGATATGA stands -0.339; under CCTAGCAGGCCACGGTCACTCAAGCATTTCGCTT, 0.229; under ATCTCTAGGTCAAAGTTCAGTGAATCCCGAGGAT, 2.65.
On the same count and under the same terms, the value for ACTCGGAGGACAAAGGTGAGAGCTACGCCAGTGA was 0.453.
On the same count and under the same terms, under ATATGAAGGTTATCGGGTCATTCAGTTTGCGCAT stands 2.04; under GGAACGGGGGCATTCGAGTTGATAGCATGGCGAT, 3.78; under CCTAGTTGGTCAGGAGGTCACATACCGGATATGA, 0.947.

The record behind these values is the supplement of paper PMC6555819.
